Results as given in PubChem BioAssay AID504843 (Broad Institute, 2011).
About 360 (30%) of roughly 1,200 compounds were called active. A selection follows. Entries with a potency or affinity are not part of this list. Values without a mark were called inactive. The rule behind the calls is not given here.

Test: bacterial growth inhibition, dose response, counter-screen, BacTiter-Glo luminescence, cherry-picked samples (AID 504843);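 note: growth measured after 8 h incubation at 30 °C; 0% = median of sample compound wells and -100% = antibiotic control wells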
Settings: BacTiter-Glo ATP luminescence; series mostly up to 15 µM; activity change, negative = inhibition: at the top concentration

Structure (SMILES) | activity change, negative = inhibition
COc1ccc(S(=O)(=O)N(C)C)cc1NC(=O)CSc1nnc(-c2cccnc2)o1 | 6.6%
CC1=CC(C)(C)N2C(=O)C3(C(C#N)=C(N)OC4=C3C(=O)CCC4)c3c(C)c(C)cc1c32 (configuration not stated) | 5.51%
CC1(C)CC(=O)C=C(NCCN2CCN(C(=O)Nc3ccccc3)CC2)C1 | 19.7%
COCCCN=C(c1ccco1)n1c(=S)nc(-c2ccco2)n(CCCOC)c1=S | 6.13%
O=C(COc1ccc([N+](=O)[O-])cc1)Nc1cc(S(=O)(=O)N2CCCCC2)ccc1N1CCCCC1 | 8.82%
CSc1ccccc1NC(=O)CN(C)CC(=O)Nc1ccc(S(=O)(=O)N2CCCC2)cc1 | 6.77%
Cc1c(C)c2c(C)nn(-c3ccccc3)c2[nH]c1=O | -4.55%
CC(C)C(c1nnnn1C1CCCC1)N1CCC(C(N)=O)CC1 (configuration not stated) | -2.09%
Cc1ccc(-n2nnnc2-c2cnc3cc4c(cc3c2C)OCO4)cc1 | 1.35%
O=C(Cc1ccccc1Cl)c1ccccc1 | 10%
O=C(NCc1ccccn1)C1CC(c2ccccc2O)=NO1 (configuration not stated) | -9.99%
COc1cc2cc(CN(CCO)S(=O)(=O)c3ccccc3Cl)c(=O)[nH]c2cc1OC | 0.781%
COC(=O)Nc1ccc2c(c1)N(C(=O)CCN1CCOCC1)c1ccccc1S2 | -14.7%
CC(C)(C)OC(=O)N(CCc1ccccc1)Cc1cccc(OCc2cccc(NC(=O)/C=C/c3ccccc3)c2)c1 | 7.89%
CCc1ccc(N2CC34C=CC(O3)C(C(=O)OC(C)C)C4C2=O)cc1 (configuration not stated) | 18.4%
Cc1nnc(SCc2ccccc2CSc2nnc(C)s2)s1 | 1.42%
Cc1onc(-c2ccccc2)c1C(=O)NCc1ccc(F)cc1 | -6.92%
Cc1onc(-c2c(F)cccc2Cl)c1C(=O)Nc1sc2c(c1C#N)CCC(C(C)(C)C)C2 (configuration not stated) | -16.8%
Cn1c(C(=O)NCc2cccs2)cc2c(=O)n(C)c3ccccc3c21 | -14.9%
CCCOc1ccc(/C(O)=C2/C(=O)C(=O)N(CCN(C)C)C2c2ccc(O)c(OC)c2)cc1 (configuration not stated) | 8.34%
COC(=O)CSc1ccc(C#N)c(SCC(=O)OC)c1 | 10.5%
CCOC(=O)C1=C(C)NC(=S)NC1c1cc(C)sc1C (configuration not stated) | 1.75%
CCN(CC)C(=O)C1=C(C)NC(=O)NC1c1c(F)cccc1Cl (configuration not stated) | 9.12%
Nc1ccc2c(c1)-c1ccccc1S(=O)(=O)N2 | -7.08%
CCCOc1cccc(C(=O)Nc2ccc(Br)cc2F)c1 | 13.1%
CCOC(=O)c1ccccc1-n1nnnc1C | 14.4%

Structure (SMILES) | activity change, negative = inhibition
O=C(CNc1ccc(Cl)cc1)c1ccc(Br)cc1 | 12.4%
O=S(=O)(/N=C(/Nc1ccccc1)c1ccccc1)c1cccs1 | 14.9%
COC(=O)COc1cc2ccccc2cc1C(=O)Nc1ccccc1 | 11.7%
COc1ccc(-c2cc(C(=O)Oc3ccc([N+](=O)[O-])cc3)c3ccccc3n2)cc1 | 13.5%
CCc1ccc(C(=O)Nc2ccc(S(=O)(=O)Nc3nc(C)cc(C)n3)cc2)o1 | -4.41%
CCO[C@@H]1OC(C(=O)O)=C[C@H](C)[C@H]1CCCO | -6.26%
O=C(O)C1(C(=O)O)CCC1 | -7.92%
Cc1occc1C(=O)NCc1cccc(CNC(=O)c2ccoc2C)c1 | -3.57%
O=C(Cn1cc(C(F)(F)F)ccc1=O)OCC(=O)c1ccc[nH]1 | -0.317%
COc1ccc(-c2[nH]nc3c2C(c2ccoc2)C(C#N)=C(N)O3)cc1 (configuration not stated) | 10.6%
COc1ccccc1N1CCN(C(=O)c2cc3c(=O)n4ccccc4nc3s2)CC1 | 4.25%
C=CCOc1ccccc1CN1CCC(n2nccc2NC(=O)C2CC2)CC1 | -0.759%
COc1ccccc1C(=O)Nc1ccnn1C1CCN(Cc2cnn(C)c2)CC1 | -9.99%
N#Cc1ccccc1S(=O)(=O)N1CCN(CC(=O)Nc2ccnn2C2CCCC2)CC1 | 1.24%
COc1ccccc1-c1ccc(=O)n(CC(=O)Nc2ccc(C(=O)N3CCCC3)cc2)n1 | -8.64%
C[C@H]1CN([C@@H](C)CO)C(=O)c2cccc(NS(=O)(=O)c3ccc(F)cc3)c2O[C@H]1CN(C)Cc1ccc(Cl)c(Cl)c1 | 21.8%
CNC(=O)CN(c1ccc(C(C)C)cc1)S(C)(=O)=O | 0.765%
CC1CCN(C(=O)C2(NC(=O)Nc3cccc(F)c3)CCCCC2)CC1 | 14.5%
CCOc1ccc(NC(=O)c2cccc(OC(=S)N3CCC(C)CC3)c2)cc1 | -6.49%
O=C(N[C@@H](Cc1ccccc1)C(=O)NC1CC1)c1ccc(Cl)cc1 | -0.277%
Cc1nc2ccc(C(=O)Nc3ccc4nc[nH]c4c3)cc2[nH]1 | 21.4%
CN1C(=O)N(C)C2(c3ccccc3)NC(=O)NC12c1ccccc1 (configuration not stated) | -6.8%
O=C(CC1SCCNC1=O)Nc1cccc(Cl)c1 (configuration not stated) | 7.99%
COC(=O)CN1C(=O)N/C(=C/c2ccccc2OC)C1=O | -2.13%
Nc1nnc(-c2ccc(F)cc2)s1 | -6.94%
O=C(CSc1nnc(-c2ccncc2)s1)Nc1ccc(Cl)c(C(=O)O)c1 | 19.2%
